Data taken from PubChem BioAssay (NCATS).

Assay: qHTS profiling of the MIPE4 collection as inhibitors of Plasmodium falciparum (3D7) proliferation (AID 743344);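 further: scaled between DMSO vehicle wells and 0.29 µM artemisinin as full inhibition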
Conditions: P. falciparum 3D7 in erythrocytes, SYBR Green DNA fluorescence, 72 h; at 9.64 µM (top of the series)
Text: Plasmodium falciparum is a virulent malarial parasite that kills 1-2 million people worldwide each year. Transmitted by mosquitoes, the sporozoite form of the parasite enters the blood stream to infect hepatocytes, where they become merozoites that infect red blood cells (erythrocytes). Within erythrocytes, merozoites begin a […] cycle of growth and division, after which the parasite is released to infect new red blood cells. Gametocytes, which form within erythrocytes as well, circulate in the bloodstream and are ingested by the mosquito, thereby completing the life cycle. To profile malarial isolates for differential chemical responses and to identify inhibitors of malarial growth, an assay that measures P. falciparum growth and replication within erythrocytes was employed. This assay uses a DNA binding fluorescent dye (SYBR Green) to detect parasite DNA following cell lysis. Because mature erythrocytes lack DNA, only Plasmodium-derived DNA is detected.
The SYBR Green viability assay was adapted from a method described previously (Plouffe et al., 2008). For screening 3 ul culture medium was dispensed into 1536 well black clear bottom plates (Aurora Biotechnologies) using a Multidrop Combi (Thermo Fisher Scientific Inc.), 23 nL compounds in DMSO were added by a pin tool (Kalypsys), and 5 ul of erythrocytes infected with P. falciparum (0.3% parasitemia, 2.5% hematocrit final concentration) were added. The plates were incubated at 37 C in a humidified incubator in 5% CO2 for 72 h, and 2 ul lysis buffer (20 mM Tris HCl, 10 mM EDTA, 0.16% saponin, 1.6% triton X, 10X SYBR Green I supplied as 10,000X […] by Invitrogen) was added to each well. The plates were mixed for 25 sec with gentle shaking and incubated overnight at room temperature in the dark. The following morning, fluorescence intensity at 485(14) nm excitation and 535(25) nm emission wavelengths was measured on an EnVision (Perkin Elmer) plate reader. Plate reads were normalized relative to the control inhibitor (0.29 uM artemisinin) and vehicle (DMSO) wells present on each plate and then corrected by an algorithm using vehicle-only control plates at the beginning and end of the compound plate stack.

| Compound | parasite growth, % of DMSO control [%] |
| --- | --- |
| C[C@H]1C[C@@H]2[C@@H]([C@@H](O)C[C@@]3(C)[C@H]2CC[C@]3(O)C(=O)CO)[C@@]2(C)C=CC(=O)C=C12 | 78.1 |

Same assay, conditions: P. falciparum 3D7 in erythrocytes, SYBR Green DNA fluorescence, 72 h; at 28.5 µM

| Compound | parasite growth, % of DMSO control [%] |
| --- | --- |
| C[C@H]1C[C@@H]2[C@@H]([C@@H](O)C[C@@]3(C)[C@H]2CC[C@]3(O)C(=O)CO)[C@@]2(C)C=CC(=O)C=C12 | 59.3 |

Same assay, conditions: P. falciparum 3D7 in erythrocytes, SYBR Green DNA fluorescence, 72 h; at 28.5 µM unless noted

| Compound | parasite growth, % of DMSO control |
| --- | --- |
| COc1cc(C(C)C)c2c(c1)S(=O)(=O)N(COc1cc(=O)n3cccc(OCCN4CCCCC4)c3n1)C2=O | 101% |
| CN(C)Cc1c(C(=O)NCCOc2ccc(C(=O)NO)cc2)oc2ccccc12 | 5.24% |
| Nc1nc(-c2nn(Cc3ccccc3F)c3ncccc23)nc(N)c1N1CCOCC1 | 28.3% |
| COc1cc2c(cc1-c1c(C)noc1C)ncc1[nH]c(=O)n([C@H](C)c3ccccn3)c12 | 67.1% |
| Cc1ccc(S(=O)(=O)Nc2cc(Cl)ccc2C(=O)Nc2nc(-c3ccccc3)cs2)cc1 | 64.3% |
| Cc1cc(C(=O)N2CCN(c3cccc(Cl)c3)CC2)n(-c2ccccc2)n1 | 97.2% |
| O=C(NCCS(=O)(=O)c1ccc(C(F)(F)F)cn1)c1ccc(Cl)cc1 | 127% |
| CC(=O)c1c(C)c2cnc(Nc3ccc(N4CCNCC4)cn3)nc2n(C2CCCC2)c1=O | 5.54% |
| COc1cccc(Nc2c(C(N)=O)cnc3c(C)cc(S(=O)(=O)c4cccc(C(=O)N(C)C)c4)cc23)c1 | 37.9% [at 9.64 µM] |
| Cn1c2ccccc2c2c3c(c4c5ccccc5n(CCC#N)c4c21)CNC3=O | 16% |
| Cc1ccc(-c2ncn(-c3ccc(Nc4nccc(-c5cccc(N6CCOCC6)c5)n4)cc3)n2)cn1 | 5.55% |
| Clc1cccc(-c2nnnn2Cc2cccnc2)c1Cl | 72.2% |
| C1Cc2[nH]nc(-c3nn[nH]n3)c2C1 | 96.6% |
| COc1cc2c(Oc3ccc(-c4cnc(Nc5ccc(F)cc5)n(C)c4=O)cc3F)ccnc2cc1OCCCN1CCOCC1 | 6.28% |
| COCCOc1ccc2c(c1)ncn2-c1ccc2cccc(N3CCC(N)CC3)c2n1 | 5.56% |
| Cc1ccc(NC(=O)C2(c3ccc4c(c3)OC(F)(F)O4)CC2)nc1-c1cccc(C(=O)O)c1 | 7.25% |
| COC(=O)[C@]12CCC(C)(C)C[C@@H]1[C@@H]1C(=O)C=C3[C@@]4(C)C=C(C#N)C(=O)C(C)(C)[C@@H]4CC[C@@]3(C)[C@]1(C)CC2 | 13.9% |
| Cc1[nH]c2ccccc2c1CCNCc1ccc(C=CC(=O)NO)cc1 | 4.38% |
| Nc1nc(Nc2ccc(S(N)(=O)=O)cc2)nn1C(=O)c1c(F)cccc1F | 16.5% |

| Compound | parasite growth, % of DMSO control |
| --- | --- |
| COC(=O)Nc1ccc(-c2nc(N3CCOCC3)c3cnn(C4CCN(Cc5cccnc5)CC4)c3n2)cc1 | 5.62% |
| c1nc2nc(Nc3ccc(N4CCOCC4)cc3)nc(NC3CCCCC3)c2[nH]1 | 12.6% |
| COc1ccc(C(=O)CC2(O)C(=O)Nc3c(Cl)ccc(Cl)c32)cc1 (stereo not given) | 74.3% |
| CC(C)(C)c1cc(NC(=O)Nc2ccc(-c3cn4c(n3)sc3cc(OCCN5CCOCC5)ccc34)cc2)no1 | 4.46% |
| Nc1ccc(S(=O)(=O)Nc2ncccn2)cc1 | 92.1% |
| NC(=O)Nc1cc(-c2cccc(F)c2)sc1C(=O)N[C@H]1CCCNC1 | 7.3% |
| COc1cc2c(Oc3ccc(NC(=O)C4(C(=O)Nc5ccc(F)cc5)CC4)cc3F)ccnc2cc1OCCCN1CCOCC1 | 7.43% |
| CN(C1CCc2c(c3ccccc3n2CC(=O)O)C1)S(=O)(=O)c1ccc(F)cc1 (stereo not given) | 15.9% |
| CC1(C)O[C@@H]2C[C@@H]3[C@H]4C[C@@H](F)C5=CC(=O)C=C[C@]5(C)[C@@]4(F)[C@@H](O)C[C@]3(C)[C@]2(C(=O)CO)O1 | 53.6% |
| Cc1cnc(Nc2ccc(F)cc2Cl)nc1-c1c[nH]c(C(=O)N[C@H](CO)c2cccc(Cl)c2)c1 | 7.48% |
| Cc1cn2cc(C(=O)N(C)CCO)cc(N[C@@H]3CCOc4cccc(C)c43)c2n1 | 33.4% |
| C=CC(=O)Nc1cc2c(Nc3ccc(F)c(Cl)c3)ncnc2cc1OCCCN1CCOCC1 | 31.1% |
| CN(C)CC=CC(=O)Nc1cc2c(Nc3ccc(F)c(Cl)c3)ncnc2cc1O[C@H]1CCOC1 | 6.72% |
| CCC1=C[C@@H]2CN(C1)Cc1c([nH]c3ccccc13)[C@@](C(=O)OC)(c1cc3c(cc1OC)N(C)[C@@H]1[C@@](O)(C(=O)OC)[C@H](OC(C)=O)[C@]4(CC)C=CCN5CC[C@]31[C@@H]54)C2 | 5.09% |
| O=c1[nH]c(=O)n(C2CCCO2)cc1F (stereo not given) | 404% [at 57.5 µM] |
| O=C(O)Cn1nnc(-c2cc(N3CCC(Oc4cc(F)ccc4Br)CC3)no2)n1 | 86% |
| O=C(C=Cc1cccc(S(=O)(=O)Nc2ccccc2)c1)NO | 4.9% [at 57.5 µM] |
| Nc1nccc(Oc2ccc(NC(=O)c3c[nH]cc(-c4ccc(F)cc4)c3=O)cc2F)c1Cl | 4.72% |
| NC(=O)c1c(OCc2c(F)cc(Br)cc2F)nsc1NC(=O)NCCCCN1CCCC1 | 47.5% |
